# Source: PMC7862700, “An all-to-all approach to the identification of sequence-specific readers for epigenetic DNA modifications on cytosine”
# Tests used:
# Test in all cases: DAPPL (digital affinity profiling via proximity ligation, sequencing); 10 mM Tris-HCl pH 7.5, 50 mM NaCl, 1 mM DTT, 4% glycerol, room temperature, 30 min; GST-TFs on glutathione beads, 16-mer random dsDNA library, 0.1% formaldehyde crosslink after washing; high values mean tight binding
# Details in all cases: protein: recombinant; tags: N-terminal GST; dsDNA, one strand shown
# [1] = target: ETV1 (Homo sapiens, UniProt P50549 1-477)
# Sequence of ETV1 (P50549 whole entry, the tested form may be a part): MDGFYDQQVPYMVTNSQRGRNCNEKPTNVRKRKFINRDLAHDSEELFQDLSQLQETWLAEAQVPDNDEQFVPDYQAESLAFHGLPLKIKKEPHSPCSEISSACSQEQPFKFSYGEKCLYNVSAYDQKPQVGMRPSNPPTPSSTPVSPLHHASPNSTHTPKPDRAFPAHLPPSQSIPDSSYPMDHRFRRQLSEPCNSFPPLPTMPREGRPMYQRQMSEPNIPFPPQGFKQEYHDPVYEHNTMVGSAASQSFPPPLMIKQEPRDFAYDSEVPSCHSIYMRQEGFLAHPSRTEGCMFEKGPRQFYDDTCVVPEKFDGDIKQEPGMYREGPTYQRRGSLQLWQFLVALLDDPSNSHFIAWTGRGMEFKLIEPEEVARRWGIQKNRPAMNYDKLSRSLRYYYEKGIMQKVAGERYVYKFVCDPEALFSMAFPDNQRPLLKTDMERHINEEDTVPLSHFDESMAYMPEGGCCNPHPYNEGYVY
# In short: (§1)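 Pools were built from human transcription factors expressed in yeast as GST fusions, captured on glutathione beads and DNA-barcoded, along with a tag-only sample. Incubation with 200 nmole of a 16-mer random double-stranded DNA library lasted 30 min at room temperature in Tris/NaCl/DTT/glycerol buffer, and was followed by washing, 0.1% formaldehyde crosslinking, proximity ligation, PCR amplification and Illumina NextSeq500 sequencing. Binding signal is the quotient of each hexamer's read frequency for a factor and its frequency for the tag-only sample.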
# [2] = target: T1, ERF (Homo sapiens, UniProt P50548 1-548)
# T1 sequence: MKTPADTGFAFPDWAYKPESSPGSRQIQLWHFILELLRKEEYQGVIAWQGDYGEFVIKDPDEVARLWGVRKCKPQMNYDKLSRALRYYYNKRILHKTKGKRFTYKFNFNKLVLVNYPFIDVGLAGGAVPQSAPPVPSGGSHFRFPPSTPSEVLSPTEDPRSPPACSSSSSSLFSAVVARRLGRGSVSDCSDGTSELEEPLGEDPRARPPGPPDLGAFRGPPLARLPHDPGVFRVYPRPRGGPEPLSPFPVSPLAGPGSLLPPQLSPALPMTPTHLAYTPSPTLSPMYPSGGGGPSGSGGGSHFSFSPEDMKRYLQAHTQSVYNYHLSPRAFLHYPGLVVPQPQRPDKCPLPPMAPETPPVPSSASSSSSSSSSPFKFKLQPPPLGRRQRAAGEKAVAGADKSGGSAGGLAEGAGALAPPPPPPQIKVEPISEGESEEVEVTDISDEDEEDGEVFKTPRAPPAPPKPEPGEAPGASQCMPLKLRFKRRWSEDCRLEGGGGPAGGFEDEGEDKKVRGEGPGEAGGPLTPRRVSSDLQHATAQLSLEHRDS
# In short: as §1
# [3] = target: T2, ETV3L (Homo sapiens, UniProt Q6ZN32 1-361)
# T2 sequence: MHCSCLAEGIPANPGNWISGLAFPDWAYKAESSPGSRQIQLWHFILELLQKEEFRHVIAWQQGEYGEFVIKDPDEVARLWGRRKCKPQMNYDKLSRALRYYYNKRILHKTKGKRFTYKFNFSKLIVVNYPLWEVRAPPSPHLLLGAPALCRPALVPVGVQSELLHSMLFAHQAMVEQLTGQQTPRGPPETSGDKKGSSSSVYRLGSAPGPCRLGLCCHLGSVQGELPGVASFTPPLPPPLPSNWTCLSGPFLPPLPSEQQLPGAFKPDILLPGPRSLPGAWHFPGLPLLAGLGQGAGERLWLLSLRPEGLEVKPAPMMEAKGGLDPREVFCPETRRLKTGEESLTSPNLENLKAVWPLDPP
# In short: as §1
# [4] = target: T3, ETS2 (Homo sapiens, UniProt P15036 1-469)
# T3 sequence: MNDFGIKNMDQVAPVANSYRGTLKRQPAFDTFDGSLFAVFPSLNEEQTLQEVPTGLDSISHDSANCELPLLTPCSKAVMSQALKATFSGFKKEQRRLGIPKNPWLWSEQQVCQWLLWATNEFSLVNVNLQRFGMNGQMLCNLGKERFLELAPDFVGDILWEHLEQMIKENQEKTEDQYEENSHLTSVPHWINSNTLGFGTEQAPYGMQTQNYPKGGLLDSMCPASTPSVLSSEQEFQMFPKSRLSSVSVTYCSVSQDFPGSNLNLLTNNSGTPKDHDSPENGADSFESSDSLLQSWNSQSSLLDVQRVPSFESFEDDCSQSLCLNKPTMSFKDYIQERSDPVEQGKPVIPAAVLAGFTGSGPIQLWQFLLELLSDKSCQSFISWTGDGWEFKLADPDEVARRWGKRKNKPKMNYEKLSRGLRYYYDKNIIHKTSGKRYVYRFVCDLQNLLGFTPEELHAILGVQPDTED
# In short: as §1
# [5] = target: T4, SPDEF (Homo sapiens, UniProt O95238 1-335)
# T4 sequence: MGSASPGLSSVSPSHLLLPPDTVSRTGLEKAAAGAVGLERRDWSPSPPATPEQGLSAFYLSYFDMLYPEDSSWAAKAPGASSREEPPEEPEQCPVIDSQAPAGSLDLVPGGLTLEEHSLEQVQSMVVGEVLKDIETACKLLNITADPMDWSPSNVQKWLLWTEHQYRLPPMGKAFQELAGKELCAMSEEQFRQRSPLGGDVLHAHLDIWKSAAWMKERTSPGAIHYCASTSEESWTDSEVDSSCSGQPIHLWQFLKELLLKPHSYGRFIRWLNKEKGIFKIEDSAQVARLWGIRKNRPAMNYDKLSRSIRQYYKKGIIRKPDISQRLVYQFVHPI
# In short: as §1
# [6] = target: T5, ETV7 (Homo sapiens, UniProt Q9Y603 1-341)
# T5 sequence: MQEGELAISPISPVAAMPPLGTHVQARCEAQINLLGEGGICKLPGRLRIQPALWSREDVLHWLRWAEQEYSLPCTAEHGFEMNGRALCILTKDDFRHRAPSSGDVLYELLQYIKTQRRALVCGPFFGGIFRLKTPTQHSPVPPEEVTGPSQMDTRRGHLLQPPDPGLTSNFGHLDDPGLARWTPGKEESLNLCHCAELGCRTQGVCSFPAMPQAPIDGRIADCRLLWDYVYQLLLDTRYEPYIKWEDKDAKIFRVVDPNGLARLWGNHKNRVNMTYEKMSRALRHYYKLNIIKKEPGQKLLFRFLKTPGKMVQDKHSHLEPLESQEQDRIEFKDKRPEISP
# In short: as §1
# [7] = target: T6, ELF5 (Homo sapiens, UniProt Q9UKW6-2 1-255)
# T6 sequence: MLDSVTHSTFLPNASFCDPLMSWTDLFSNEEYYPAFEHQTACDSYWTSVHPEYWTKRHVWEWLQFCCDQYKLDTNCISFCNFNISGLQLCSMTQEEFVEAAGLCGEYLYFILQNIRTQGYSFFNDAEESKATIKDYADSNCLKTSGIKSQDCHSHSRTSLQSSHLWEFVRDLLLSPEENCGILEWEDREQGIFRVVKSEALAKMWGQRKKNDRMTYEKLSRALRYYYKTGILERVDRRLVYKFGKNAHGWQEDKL
# In short: as §1
# [8] = target: T7, ETV3 (Homo sapiens, UniProt P41162-2 1-143)
# T7 sequence: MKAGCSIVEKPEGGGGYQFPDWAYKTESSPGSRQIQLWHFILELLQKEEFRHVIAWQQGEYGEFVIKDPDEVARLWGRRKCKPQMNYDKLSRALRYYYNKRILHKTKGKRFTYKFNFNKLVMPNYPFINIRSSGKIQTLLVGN
# In short: as §1
# [9] = target: ETV6 (Homo sapiens, UniProt P41212 1-452)
# Sequence of ETV6 (P41212 whole entry): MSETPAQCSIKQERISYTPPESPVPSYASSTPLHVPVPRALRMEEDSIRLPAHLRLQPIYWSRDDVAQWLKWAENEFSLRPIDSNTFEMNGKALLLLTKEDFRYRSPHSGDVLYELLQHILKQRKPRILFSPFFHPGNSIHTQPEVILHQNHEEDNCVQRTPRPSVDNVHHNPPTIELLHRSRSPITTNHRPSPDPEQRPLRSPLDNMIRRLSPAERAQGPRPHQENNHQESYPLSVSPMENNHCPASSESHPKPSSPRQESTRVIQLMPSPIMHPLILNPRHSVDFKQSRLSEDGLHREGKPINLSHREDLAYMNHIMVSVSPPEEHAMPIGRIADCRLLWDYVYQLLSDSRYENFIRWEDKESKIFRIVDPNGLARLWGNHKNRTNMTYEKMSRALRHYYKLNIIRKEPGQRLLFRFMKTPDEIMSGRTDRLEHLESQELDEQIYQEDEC
# In short: as §1
sequence,measurement,setting,value
TTAAAG,binding signal,[1],"1.15 fold enrichment (6-mer frequency, TF over GST control)"
same,binding signal,[2],"1.25 fold enrichment (6-mer frequency, TF over GST control)"
same,binding signal,[3],"1.2 fold enrichment (6-mer frequency, TF over GST control)"
same,binding signal,[4],"1.19 fold enrichment (6-mer frequency, TF over GST control)"
same,binding signal,[5],"1.12 fold enrichment (6-mer frequency, TF over GST control)"
same,binding signal,[6],"1.21 fold enrichment (6-mer frequency, TF over GST control)"
same,binding signal,[7],"1.13 fold enrichment (6-mer frequency, TF over GST control)"
same,binding signal,[8],"1.21 fold enrichment (6-mer frequency, TF over GST control)"
same,binding signal,[9],"1.19 fold enrichment (6-mer frequency, TF over GST control)"
